Screens (PubChem)
Hits are enriched below; roughly 12% of the tested compounds scored in any of these assays.
PI5P4Ka inh: blocks human PI5P4K alpha kinase activity; P48426; PI5P4Kalpha enzyme, ADP-Glo luminescence, 60 min; active compounds read low; max response, %; 330,000 compounds, 1.2% hits; AID 652105; active means max response of -50% or lower; inconclusive means between -30% and -50%; inactive means -30% or higher; further: value at the top dose of about 77 µM
Target sequence (P48426 whole entry, looked up): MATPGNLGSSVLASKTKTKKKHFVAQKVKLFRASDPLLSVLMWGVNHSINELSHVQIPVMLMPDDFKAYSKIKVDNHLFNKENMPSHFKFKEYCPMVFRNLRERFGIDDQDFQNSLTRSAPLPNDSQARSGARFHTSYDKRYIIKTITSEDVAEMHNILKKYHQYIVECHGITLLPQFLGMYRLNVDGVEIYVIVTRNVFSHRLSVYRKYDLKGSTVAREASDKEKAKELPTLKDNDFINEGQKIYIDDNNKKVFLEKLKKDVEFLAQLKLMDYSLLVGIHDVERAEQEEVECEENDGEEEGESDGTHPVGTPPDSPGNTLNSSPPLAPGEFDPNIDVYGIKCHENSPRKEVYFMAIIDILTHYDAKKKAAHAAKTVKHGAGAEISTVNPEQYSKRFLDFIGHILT
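Single end-point luminescence (ADP-Glo) quantified ADP from PI5P4Kalpha turnover; ATP 5 microM final, 1 h at RT, 0.1% CHAPS and 0.28 mM EGTA in HEPES pH 7.4.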
BAZ2B inh: BAZ2B (human) inhibition; AlphaScreen BAZ2B-H3K14Ac peptide displacement; Q9UIF8; AID 504333; Potency, µM (series often up to 114 µM), hits mostly inhibitors; 360,000 compounds, 4.4% hits; further: nearly all actives have a fitted effect of over 60% in size
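AlphaScreen displacement: compounds (up to 110uM) incubated 30 min at room temperature with a preformed 50 nM BAZ2B/50 nM biotinylated H3K14Ac peptide complex in PBS pH 7.4 with Tween-20. Donor and acceptor beads at 10 ug/mL final added, 20 min light-protected before reading.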
HP1b binding inh: HP1-beta chromodomain-methylated histone interaction inhibition; AlphaScreen HP1-beta / biotin-H3K9me3 peptide binding; Potency, µM (highest dose often 114 µM), most hits filed as inhibitors; 390,000 compounds, 0.56% hits; AID 540317; further: nearly all actives have a fitted effect of over 70% in size
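AlphaScreen: HP1-beta (50 nM) preformed 30 min with biotin-H3(1-18)K9me3 peptide (50 nM) in PBS pH 7.4, 0.01% Tween-20. Compound added for 30 min at RT, then streptavidin donor/nickel chelate acceptor beads (10 ug/mL) for 30 min.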
PLK1 PBD inh: inhibitors of human PLK1 polo-box domain binding. P53350. Plk1 PBD binding of FITC phosphopeptide, fluorescence polarization. Potency, µM, actives largely listed as inhibitors. 360,000 compounds, 2.8% hits; further: series mostly up to about 57 µM; nearly all actives have a fitted effect of over 65% in size
JMJD2A Tudor inh: JMJD2A Tudor domain (human) inhibition. 390,000 compounds, 4.4% hits. Potency, µM (series often up to 114 µM), actives largely listed as inhibitors. O75164. AlphaScreen JMJD2A-Tudor / H3K4me3 peptide binding; further: nearly all actives have a fitted effect of over 50% in size
G9a inh: G9a (human) methyltransferase inhibition. Potency, µM (highest dose often 102 µM), hits mostly inhibitors. Q96KQ7. G9a H3K9 monomethylation, AlphaScreen, 2 h. 350,000 compounds, 8.8% hits; further: nearly all actives have a fitted effect of over 75% in size
Target sequence (Q96KQ7 913-1193 limits assumed): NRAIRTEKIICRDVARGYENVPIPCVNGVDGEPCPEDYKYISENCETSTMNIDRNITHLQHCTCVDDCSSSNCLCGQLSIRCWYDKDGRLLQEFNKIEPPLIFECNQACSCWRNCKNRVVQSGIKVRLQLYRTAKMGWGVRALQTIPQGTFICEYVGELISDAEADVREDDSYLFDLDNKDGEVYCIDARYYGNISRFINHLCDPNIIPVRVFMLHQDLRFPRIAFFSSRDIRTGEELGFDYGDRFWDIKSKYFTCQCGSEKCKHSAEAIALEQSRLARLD
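Enzyme 20 nM + cpd, 15 min RT; add b-H3K9 pep 500 nM / SAM 20 uM; 2 h RT; anti-H3K9me1 Ab 0.5 ug/mL + SA donor / anti-rabbit acceptor beads 20 ug/mL each, 10 min; AlphaScreen read.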
A number is an active result; [ ] = remark or other dose. Unless noted, the call rests on the fitted dose curve; in most records, active means well fitted curve in the direction sought with a large enough effect; inconclusive means small, poorly fitted or top-dose-only effect, or another doubt; inactive means no such curve, though single readings can be large; an effect the other way counts as inactive or inconclusive.

For CC(=O)N1CCN(c2ccc(NC(=O)c3ccc(Cl)cc3)cc2)CC1 the results were PI5P4Ka inh inactive, BAZ2B inh inactive, HP1b binding inh inactive, PLK1 PBD inh inactive, JMJD2A Tudor inh inactive and G9a inh inactive.
Screening CCCCC(c1nnnn1CCOC)N1CCN(c2cccc(OC)c2)CC1 (configuration not stated) returned PI5P4Ka inh inactive, BAZ2B inh 50.1µM, HP1b binding inh inactive, PLK1 PBD inh inconclusive, JMJD2A Tudor inh inactive[11.4 µM] and G9a inh 44.7µM.
CCCC1=NN2C(=N)/C(=C\c3cc(C)n(Cc4ccccc4)c3C)C(=O)N=C2S1 was read as PI5P4Ka inh inactive, BAZ2B inh inactive, HP1b binding inh inactive, PLK1 PBD inh inconclusive, JMJD2A Tudor inh inactive and G9a inh inactive.
`CSC1=C(C#N)C(c2ccccc2Cl)C(C(=O)c2cccs2)C(O)(C(F)(F)F)N1` (configuration not stated) gave PI5P4Ka inh inactive, BAZ2B inh inactive, HP1b binding inh inactive, PLK1 PBD inh inactive, JMJD2A Tudor inh inactive and G9a inh inconclusive.
Screening Cc1ccc2cccc(NC(=O)c3ccc(-c4ccc(Br)cc4)o3)c2n1 returned BAZ2B inh inactive, HP1b binding inh inactive, JMJD2A Tudor inh inactive and G9a inh inactive.
`CCc1cc(=O)oc2c(CN3CCCC3)c(O)c(Cl)cc12` gave BAZ2B inh inactive, HP1b binding inh inactive, PLK1 PBD inh inactive, JMJD2A Tudor inh inactive and G9a inh inactive[12.7 µM].
`Cc1cc(C)nc(SCC(=O)Nc2ccc(S(=O)(=O)Nc3nccs3)cc2)n1` gave BAZ2B inh inactive, HP1b binding inh inactive, PLK1 PBD inh inactive, JMJD2A Tudor inh inactive and G9a inh inconclusive.
Screening O=S(=O)(c1ccc(NC(=S)NN=C(Cc2ccccc2)Cc2ccccc2)cc1)N1CCOCC1 returned PI5P4Ka inh inconclusive, BAZ2B inh 50.1µM, HP1b binding inh inactive, PLK1 PBD inh inactive and JMJD2A Tudor inh inactive[11.4 µM].
C[C@H](CO)N1C[C@H](C)[C@@H](CN(C)C(=O)c2cnccn2)Oc2cc(C#CCC3CCCC3)ccc2S1(=O)=O was read as PI5P4Ka inh inactive and PLK1 PBD inh inactive.
Screening COc1ccc(N2CCN(C(=O)c3ccc(C)c(NC(=O)C4=C(C)OCCS4)c3)CC2)cc1 returned PI5P4Ka inh inactive, BAZ2B inh 45µM, HP1b binding inh inactive, PLK1 PBD inh inactive, JMJD2A Tudor inh inconclusive and G9a inh 40µM.
CCC(Oc1ccc(F)cc1)C(=O)Nc1c(C(=O)c2ccc(C)cc2)oc2ccccc12 (configuration not stated) was read as BAZ2B inh inactive, HP1b binding inh inactive, JMJD2A Tudor inh inactive and G9a inh inactive.
`O=C(O)c1ccccc1N/N=C/C1=C(N2CCOCC2)C(=C\c2ccccc2)/CC1` gave PI5P4Ka inh inactive, BAZ2B inh 50µM, HP1b binding inh inconclusive, PLK1 PBD inh inconclusive and JMJD2A Tudor inh inconclusive.
Screening O=C(C1COc2ccccc2O1)N1CCN(S(=O)(=O)c2cc(F)ccc2F)CC1 (configuration not stated) returned PI5P4Ka inh inactive, BAZ2B inh inactive, HP1b binding inh inactive, PLK1 PBD inh inactive, JMJD2A Tudor inh inactive and G9a inh inactive.
Screening O=C(c1ccc([N+](=O)[O-])cc1)N1CCN(C(=O)c2ccco2)CC1 returned PI5P4Ka inh inactive, BAZ2B inh inactive, HP1b binding inh inactive, PLK1 PBD inh inactive, JMJD2A Tudor inh inactive and G9a inh inactive.
For BrC(=C\c1ccccc1)/C=N/N1CCN(c2ccccc2)CC1 the results were PI5P4Ka inh inactive, BAZ2B inh inconclusive, HP1b binding inh inactive, PLK1 PBD inh inactive, JMJD2A Tudor inh inactive and G9a inh 20µM.
O=C(CNc1cc(S(=O)(=O)N2CCOCC2)ccc1NCC1CCCO1)Nc1ccc(C(F)(F)F)cc1 (configuration not stated) was read as PI5P4Ka inh inactive, BAZ2B inh inactive, HP1b binding inh inactive, PLK1 PBD inh inactive, JMJD2A Tudor inh inconclusive and G9a inh inactive[12.7 µM].
`CCOc1ccc(-n2c(C)cc(C(=O)CCl)c2C)cc1` gave PI5P4Ka inh inactive, BAZ2B inh inactive, HP1b binding inh inconclusive, PLK1 PBD inh inconclusive, JMJD2A Tudor inh inconclusive and G9a inh 45µM.
For N.N.O=C(O)C1(C(=O)O)CCC1.[Pt] the results were G9a inh 0.63µM.
`C/C(=C\C(=O)c1ccccc1)Nc1ccc(Cl)c(Br)c1` gave PI5P4Ka inh inactive, HP1b binding inh inactive, PLK1 PBD inh 26.7µM and JMJD2A Tudor inh inactive[11.4 µM].
For Cc1cccc(NS(=O)(=O)c2ccc3c(c2)NC(=O)CO3)c1C the results were PI5P4Ka inh inactive, BAZ2B inh inactive, HP1b binding inh inactive, PLK1 PBD inh inactive, JMJD2A Tudor inh inactive and G9a inh inactive[0.501 µM].
For COc1ccc(NS(=O)(=O)c2ccc3[nH]c4c(c3c2)CCCC4)cc1OC the results were BAZ2B inh inconclusive, HP1b binding inh inconclusive, JMJD2A Tudor inh 44.7µM and G9a inh 11.2µM.
Screening COCCNC(=S)N(CCc1c(C)[nH]c2ccc(F)cc12)Cc1ccco1 returned PI5P4Ka inh inactive, BAZ2B inh 71µM, HP1b binding inh inactive, PLK1 PBD inh inactive, JMJD2A Tudor inh inactive and G9a inh inconclusive.
COc1ccc(Nc2ccc3cc(S(=O)(=O)N4CCCC4)ccc3n2)cc1OC was read as BAZ2B inh inconclusive, HP1b binding inh inactive, JMJD2A Tudor inh inconclusive and G9a inh 14µM.
Cc1[nH]n(-c2ccccc2)c(=O)c1C(=O)c1ccc([N+](=O)[O-])cc1 was read as PI5P4Ka inh inactive, BAZ2B inh inactive, HP1b binding inh inactive, PLK1 PBD inh inactive, JMJD2A Tudor inh inactive and G9a inh 50.1µM.
For CCC1Nc2ncnc(N3CCN(c4ccccc4)CC3)c2N(Cc2ccc(C)cc2)C1=O (configuration not stated) the results were PI5P4Ka inh inactive, BAZ2B inh inconclusive, HP1b binding inh inactive, PLK1 PBD inh inactive, JMJD2A Tudor inh 56.2µM and G9a inh inconclusive.
For CC(=O)c1c(C(C)=O)c(C)n(-c2ccc(O)cc2)c1C the results were BAZ2B inh inactive, HP1b binding inh inactive, PLK1 PBD inh inactive, JMJD2A Tudor inh inactive and G9a inh inactive.
For N#Cc1ccccc1CSc1nc2ccc(NC(=O)c3ccccc3C(=O)O)cc2s1 the results were PI5P4Ka inh inactive, BAZ2B inh inconclusive, HP1b binding inh inactive, PLK1 PBD inh inconclusive, JMJD2A Tudor inh inactive and G9a inh inconclusive.
Screening O=C(NCc1ccccc1)[C@@H]1CCCN1C(=O)[C@@H]1CCCN1C(=O)c1cccs1 returned PI5P4Ka inh inactive and PLK1 PBD inh inactive.
Screening COCCCn1c(SCC(=O)N2CCOCC2)nnc1-c1ccco1 returned PI5P4Ka inh inactive, BAZ2B inh inactive, HP1b binding inh inactive, PLK1 PBD inh inactive, JMJD2A Tudor inh inactive and G9a inh inactive.
Screening CCCCNC1c2ccccc2C(=O)N1Cc1ccccc1 (configuration not stated) returned PI5P4Ka inh inactive, BAZ2B inh inactive, HP1b binding inh inactive, PLK1 PBD inh inactive, JMJD2A Tudor inh inactive and G9a inh inactive.
